Measurements published in PubChem BioAssay (NCATS).
Values without a mark were called inactive. Inconclusive results are not listed. Calls of active or inactive are those of the source. Unless noted, the call rests on the fitted dose curve; in most records, active means well fitted curve in the direction sought with a large enough effect; inconclusive means small, poorly fitted or top-dose-only effect, or another doubt; inactive means no such curve, though single readings can be large; an effect the other way counts as inactive or inconclusive.

What was measured:
[1] = target: Lysosomal acid glucosylceramidase (Homo sapiens) (UniProt P04062); test: Glucocerebrosidase-p2 (AID 348; in the data active means potency below about 10 µM; further: potency means the concentration at half of the fitted maximal effect); conditions: purified GBA, blue fluorogenic substrate, 40 min
Procedure, shortened: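 Normal human glucocerebrosidase (0.2 nM) with blue fluorogenic substrate (80 uM final) in citrate/phosphate pH 5.9 with 10mM sodium taurocholate, 0.01% tween-20; 40 min RT, NaOH/glycine stop; fluorescence Ex 365/Em 440; AC50 from a titration from 0.6 nM upwards.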

[2] = AP1 Signaling Pathway (AID 357; active means well fitted curve in either direction with a large enough effect, not every such curve was filed as active; further: on the % scale 0 is the no-effect control and ±100 the full control effect); conditions: ME-180 AP-1-bla reporter, EGF-induced, beta-lactamase ratio, 5 h; at 7.69 µM (top of the series) unless noted
Procedure, shortened: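 ME-180 cells with beta-lactamase reporter under AP-1 response element, stimulated with EC50 EGF; compounds tested in titration series, 5 h at 37 °C. CCF4 substrate added 2.5 h at room temperature; 460/530 nm emission ratio gave %activity and AC50.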

[3] = target: Cytochrome P450 1A2 (Homo sapiens) (UniProt P05177); test: p450-cyp1a2 (AID 410; calls by dose curve; further: potency means the concentration at half of the fitted maximal effect); conditions: recombinant CYP1A2, luciferin-ME demethylation, luminescence; series mostly up to 57 µM
Procedure, shortened: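 Luminescent demethylation readout: Luciferin-ME (100uM, equal to Km) turned over by 20nM CYP1A2 for 60 min at room temperature after NADPH regeneration addition, following 10 min compound preincubation. Normalization used 57 uM furafylline as full inhibition.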

[4] = NFAT Signaling Pathway (AID 444; active means well fitted curve in either direction with a large enough effect, not every such curve was filed as active;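 further: carbachol stimulus at about its EC50 of 1 µM final; on the % scale 0 is the no-effect control and ±100 the full control effect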); conditions: Jurkat NFAT-bla M1, carbachol, beta-lactamase ratio, 5 h; at 7.69 µM (top of the series) unless noted
Procedure, shortened: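 Jurkat cells with NFAT-driven β-lactamase reporter and co-expressed M1 receptor, stimulated with carbachol (final 1 uM, ~EC50), compound titration, 5 h at 37 °C. CCF4 loaded 1 h at RT; 460/530 nm ratio gave %activity and AC50.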

[5] = Stat Signaling Pathway (AID 446; active means well fitted curve in either direction with a large enough effect, not every such curve was filed as active;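 further: ME-180 cervical cancer cells given 40 pM IL-6 alongside compound; SIE-controlled beta-lactamase reporter measured as 460/530 nm FRET emission ratio; on the % scale 0 is the no-effect control and ±100 the full control effect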); conditions: ME-180 SIE beta-lactamase reporter, IL-6 stimulated, 5 h; at 7.69 µM (top of the series) unless noted
Procedure, shortened: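 FRET read-out (405 nm excitation, 460/530 nm emission) of a beta-lactamase reporter under a STAT-inducible element in ME-180 cervical carcinoma cells. Cells with compound receive 40 pM IL-6 for 5 h. Values are normalised to AC90 stimulation and AC90 JAK-inhibitor controls.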

[6] = target: Glucocorticoid receptor (Homo sapiens) (UniProt P04150); test: GR-GFP Redistribution (AID 450;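 active means compounds whose dose series gives a full or clear partial fitted curve of increased nuclear translocation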; further: potency means the concentration at half of the fitted maximal effect); conditions: U2OS GR-GFP nuclear translocation, laser cytometry, 2 h
[7] = target: Glucocorticoid receptor (Homo sapiens) (UniProt P04150); test: GR-EFC Redistribution (AID 451; calls by dose curve; further: potency means the concentration at half of the fitted maximal effect); conditions: CHO-K1 GR-EFC translocation, beta-gal luminescence, 2 h
Procedure, shortened: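 CHO-K1 cells expressing nuclear EA and GR-ED fragments of b-gal; compounds titrated up to 46 uM final, 2 h at 37 C. GR nuclear translocation read as complemented b-gal luminescence after 1 h RT detection.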

[8] = target: Mitogen-activated protein kinase 10 (Mus musculus) (UniProt Q61831); test: JNK3 AlphaScreen Assay (AID 530; active means well fitted curve in either direction with a large enough effect, not every such curve was filed as active;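 further: kinase came from lysate of stimulated human HepG2 cells; signal reports phosphorylation of biotinylated GST-cJun 1-79 at Ser73 with 10 µM ATP; on the % scale 0 is the no-effect control and ±100 the full control effect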); conditions: JNK3 lysate, c-Jun phosphorylation; series mostly up to 57.1 µM
Procedure, shortened: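 Activity was read by AlphaScreen after JNK3-containing HepG2 lysate (cytokine pre-activated) phosphorylated biotinylated GST-cJun with 10 uM ATP at room temperature. Phospho-Ser73 cJun antibody with Protein-A acceptor beads provided detection.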

[9] = target: 3',5'-cyclic-AMP phosphodiesterase 4B (Homo sapiens) (UniProt Q07343); test: qHTS Assay for Inhibitors of PDE-IV (AID 607; active means well fitted activation curve with a large enough effect in the main read-out, with a control signal flat, not every such curve was filed as active; further: % of control where 0% means no effect); conditions: HEK293 ACTOne CNG channel cells, membrane potential fluorescence; series mostly up to 22.9 µM
Procedure, shortened: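 Cell-based read-out of cAMP via a modified cyclic nucleotide-gated channel and membrane potential dye (535/590 nm) in HEK293 cells expressing PDE4 endogenously. Compounds tested up to 22.9 uM final; 100 uM RO 20-1724 reference.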

[10] = target: Cytochrome P450 3A4 (Homo sapiens) (UniProt P08684); test: qHTS Assay for Activators of Cytochrome P450 3A4 (AID 885); conditions: recombinant CYP3A4, Luciferin-PPXE luminescence, 60 min; series mostly up to 57.1 µM; further: nearly all actives have a fitted effect of over 65% in size
Procedure, shortened: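 Luminescent readout of luciferin formed from 25 uM Luciferin-PPXE (KM level) by 20 nM CYP3A4 in 200 mM KPO4, with 60 min NADPH-driven reaction at room temperature after 10 min compound exposure. Ketoconazole (57 uM) defined 100% inhibition.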

[11] = target: Dual specificity protein kinase CLK4 (Homo sapiens) (UniProt Q9HAZ1); test: qHTS Assay for Inhibitors of CDC-like Kinase 4 (ADP-FP Assay) (AID 1795); conditions: Transcreener ADP fluorescence polarization; series mostly up to 50 µM;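 further: recombinant human CLK4 phosphorylating RS repeat peptide at 1 µM ATP; on the % scale 0 is the no-effect control and ±100 the full control effect; nearly all actives have a fitted effect of over 60% in size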
Procedure, shortened: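 Recombinant Clk4 (6.25 nM) phosphorylated 100 uM RS repeat peptide with 1 uM ATP in 25 mM Tris pH 7.5, 10 mM MgCl2, 0.5 mM EGTA, 2.5 mM DTT, 0.01% Triton X-100 for 1 h. ADP was detected by Transcreener ADP2 competitive fluorescence polarization after 30 min at room temperature.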

[12] = target: Ubiquitin carboxyl-terminal hydrolase 1 (Homo sapiens) (UniProt O94782); test: Inhibitors of USP1/UAF1: Pilot qHTS (AID 504865); conditions: purified USP1/UAF1, Ub-rhodamine cleavage fluorescence; series mostly up to 54.9 µM;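 further: rhodamine fluorescence freed from ubiquitin-rhodamine substrate followed over time; top concentration of the series differs between compounds; on the % scale 0 is the no-effect control and ±100 the full control effect; nearly all actives have a fitted effect of over 35% in size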
Procedure, shortened: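 USP1/UAF1 complex at 1 nM preincubated 15 min at room temperature with compound, then Ub-Rho substrate added at 150 nM final. Fluorescence (480/540 nm) read kinetically in 50 mM HEPES pH 7.8, 0.5 mM EDTA, 1 mM TCEP, 0.1 mg/ml BSA, 0.01% Tween-20.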

[13] = Primary qHTS for small molecule stabilizers of the endoplasmic reticulum resident proteome: Secreted ER Calcium Modulated Protein (SERCaMP) assay (AID 1508630); conditions: SH-SY5Y GLuc-SERCaMP (Gaussia luciferase released on ER calcium loss) secretion, thapsigargin, luminescence; series mostly up to 38.4 µM; further: on the % scale 0 is the no-effect control and ±100 the full control effect
Procedure, shortened: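 The SH-SY5Y reporter protocol was run at 3 concentrations up to 38.3 uM (primary) or 11 concentrations (follow-up): 16 h compound, 100 nM thapsigargin for 4 h, then extracellular luciferase luminescence.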

[14] = target: Cytochrome P450 3A4 (Homo sapiens) (UniProt P08684); test: qHTS Assay for Inhibitors and Substrates of Cytochrome P450 3A4 (AID 884); conditions: recombinant CYP3A4, Luciferin-PPXE luminescence; series mostly up to 57.1 µM; further: potency means the concentration at half of the fitted maximal effect; nearly all actives have a fitted effect of over 50% in size
Procedure, shortened: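 Luminescent readout of luciferin produced by CYP3A4 (20 nM) dealkylation of Luciferin-PPXE, 25 uM (its KM). NADPH-driven reaction ran 60 min at RT after 10 min compound preincubation; data scaled to 57 uM ketoconazole as 100% inhibition.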

[15] = target: Cytochrome P450 2C19 (Homo sapiens) (UniProt P33261); test: qHTS Assay for Inhibitors and Substrates of Cytochrome P450 2C19 (AID 899); conditions: recombinant CYP2C19, luciferin-H EGE luminescence; series mostly up to 57.1 µM; further: potency means the concentration at half of the fitted maximal effect; nearly all actives have a fitted effect of over 60% in size
Procedure, shortened: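 Signal comes from luciferase acting on luciferin released by CYP2C19-mediated hydroxylation of Luciferin-H EGE, 10uM (KM). Assay mix: 5nM enzyme, 50mM KPO4; 60 min at 37C with NADPH regeneration. Data normalized against 57uM ketoconazole.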

[16] = qHTS Assay for Identification of Small Molecule Agonists for Hypoxia Response Element Signaling Pathway (AID 914; active means well fitted activation curve with a large enough effect in the signal ratio, with a control signal flat, not every such curve was filed as active; the % refers to the signal ratio; further: % of control where 0% means no effect); conditions: ME-180 (cervical carcinoma) HRE-bla reporter, beta-lactamase ratio, CoCl2, 17 h; activation: active compounds read high
Procedure, shortened: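 Positive modulation of EC50 CoCl2-induced hypoxia response element signaling is measured in ME-180 cells with a beta-lactamase reporter. Compounds are titrated, incubation runs 17 hours, and %Activity derives from the blue/green ratio.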

Cytochrome P450 3A4 (Homo sapiens), sequence (P08684 whole entry, looked up): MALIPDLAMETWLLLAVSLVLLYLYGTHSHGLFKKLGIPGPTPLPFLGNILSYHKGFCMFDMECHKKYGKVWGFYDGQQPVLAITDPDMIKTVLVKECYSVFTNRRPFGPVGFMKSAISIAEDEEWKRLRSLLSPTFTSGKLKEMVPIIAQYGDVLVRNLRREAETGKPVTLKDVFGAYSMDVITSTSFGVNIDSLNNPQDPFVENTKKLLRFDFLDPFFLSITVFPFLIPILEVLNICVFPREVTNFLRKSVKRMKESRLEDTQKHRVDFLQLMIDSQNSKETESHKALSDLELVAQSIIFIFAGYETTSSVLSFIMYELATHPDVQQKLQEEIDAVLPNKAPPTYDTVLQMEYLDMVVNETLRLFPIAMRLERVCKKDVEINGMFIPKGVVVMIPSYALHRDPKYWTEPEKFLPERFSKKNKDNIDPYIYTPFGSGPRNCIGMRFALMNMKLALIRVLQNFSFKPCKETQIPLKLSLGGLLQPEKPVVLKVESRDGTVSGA
Lysosomal acid glucosylceramidase (Homo sapiens), sequence (P04062 whole entry, looked up): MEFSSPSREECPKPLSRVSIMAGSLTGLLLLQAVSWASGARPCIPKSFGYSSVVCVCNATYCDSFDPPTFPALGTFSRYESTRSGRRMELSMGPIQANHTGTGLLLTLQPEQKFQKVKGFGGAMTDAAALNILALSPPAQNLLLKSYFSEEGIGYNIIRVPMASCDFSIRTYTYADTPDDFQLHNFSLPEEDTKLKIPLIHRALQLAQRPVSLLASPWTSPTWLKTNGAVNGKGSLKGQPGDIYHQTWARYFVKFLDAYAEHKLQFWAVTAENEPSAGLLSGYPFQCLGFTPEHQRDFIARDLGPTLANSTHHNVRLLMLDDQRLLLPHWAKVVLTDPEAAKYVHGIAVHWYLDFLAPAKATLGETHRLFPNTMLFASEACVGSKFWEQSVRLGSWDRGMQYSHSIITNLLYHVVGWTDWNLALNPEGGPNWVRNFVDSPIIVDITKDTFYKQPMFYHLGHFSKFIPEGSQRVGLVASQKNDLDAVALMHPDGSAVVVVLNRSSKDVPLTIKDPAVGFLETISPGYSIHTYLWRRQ
Glucocorticoid receptor (Homo sapiens), sequence (P04150 whole entry, looked up, the tested form may be a part): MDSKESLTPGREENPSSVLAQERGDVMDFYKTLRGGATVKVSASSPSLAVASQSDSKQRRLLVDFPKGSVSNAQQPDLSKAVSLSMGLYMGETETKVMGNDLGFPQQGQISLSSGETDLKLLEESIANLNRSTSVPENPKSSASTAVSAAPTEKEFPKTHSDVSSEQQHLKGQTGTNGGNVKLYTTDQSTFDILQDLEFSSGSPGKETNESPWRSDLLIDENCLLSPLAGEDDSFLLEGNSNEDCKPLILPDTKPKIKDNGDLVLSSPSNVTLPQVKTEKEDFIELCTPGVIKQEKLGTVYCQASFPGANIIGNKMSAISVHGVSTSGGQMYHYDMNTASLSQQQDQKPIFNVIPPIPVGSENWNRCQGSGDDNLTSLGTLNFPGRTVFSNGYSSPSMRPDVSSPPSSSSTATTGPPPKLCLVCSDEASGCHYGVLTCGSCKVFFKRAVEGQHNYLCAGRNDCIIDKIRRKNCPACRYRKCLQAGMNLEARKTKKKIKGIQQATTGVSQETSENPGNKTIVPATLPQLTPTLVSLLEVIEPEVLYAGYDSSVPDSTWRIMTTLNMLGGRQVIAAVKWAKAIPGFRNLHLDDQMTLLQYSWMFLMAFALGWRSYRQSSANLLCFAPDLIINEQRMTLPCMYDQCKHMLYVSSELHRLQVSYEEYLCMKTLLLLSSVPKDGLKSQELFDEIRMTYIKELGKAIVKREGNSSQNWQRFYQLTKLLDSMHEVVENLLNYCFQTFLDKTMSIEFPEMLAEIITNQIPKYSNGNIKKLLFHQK
Cytochrome P450 2C19 (Homo sapiens), sequence (P33261 whole entry, looked up): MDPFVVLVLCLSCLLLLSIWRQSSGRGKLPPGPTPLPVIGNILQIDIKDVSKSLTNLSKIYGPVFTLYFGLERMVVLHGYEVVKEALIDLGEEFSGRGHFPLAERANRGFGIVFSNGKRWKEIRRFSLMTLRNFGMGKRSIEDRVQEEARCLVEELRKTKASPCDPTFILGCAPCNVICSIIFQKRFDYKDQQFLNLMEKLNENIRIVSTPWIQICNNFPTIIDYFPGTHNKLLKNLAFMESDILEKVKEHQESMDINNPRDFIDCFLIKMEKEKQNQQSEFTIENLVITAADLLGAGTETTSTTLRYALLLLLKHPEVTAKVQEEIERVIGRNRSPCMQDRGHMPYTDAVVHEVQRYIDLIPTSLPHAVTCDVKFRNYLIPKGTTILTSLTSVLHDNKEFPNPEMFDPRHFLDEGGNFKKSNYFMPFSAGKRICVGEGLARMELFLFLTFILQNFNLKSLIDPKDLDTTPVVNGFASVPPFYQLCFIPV
Dual specificity protein kinase CLK4 (Homo sapiens), sequence (Q9HAZ1 whole entry, looked up): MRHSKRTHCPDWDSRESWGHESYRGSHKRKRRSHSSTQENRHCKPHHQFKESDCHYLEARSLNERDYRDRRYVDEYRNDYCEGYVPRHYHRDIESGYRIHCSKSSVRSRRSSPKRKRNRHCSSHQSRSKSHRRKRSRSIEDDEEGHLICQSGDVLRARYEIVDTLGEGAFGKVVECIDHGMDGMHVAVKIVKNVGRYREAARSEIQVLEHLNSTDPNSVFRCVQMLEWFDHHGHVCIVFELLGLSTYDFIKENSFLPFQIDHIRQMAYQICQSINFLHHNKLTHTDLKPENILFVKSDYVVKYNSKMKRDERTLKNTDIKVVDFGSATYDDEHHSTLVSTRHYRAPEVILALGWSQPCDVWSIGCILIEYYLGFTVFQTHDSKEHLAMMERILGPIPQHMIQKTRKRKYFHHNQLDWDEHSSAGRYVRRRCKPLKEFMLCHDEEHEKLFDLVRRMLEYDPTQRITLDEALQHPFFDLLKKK
Cytochrome P450 1A2 (Homo sapiens), sequence (P05177 whole entry, looked up): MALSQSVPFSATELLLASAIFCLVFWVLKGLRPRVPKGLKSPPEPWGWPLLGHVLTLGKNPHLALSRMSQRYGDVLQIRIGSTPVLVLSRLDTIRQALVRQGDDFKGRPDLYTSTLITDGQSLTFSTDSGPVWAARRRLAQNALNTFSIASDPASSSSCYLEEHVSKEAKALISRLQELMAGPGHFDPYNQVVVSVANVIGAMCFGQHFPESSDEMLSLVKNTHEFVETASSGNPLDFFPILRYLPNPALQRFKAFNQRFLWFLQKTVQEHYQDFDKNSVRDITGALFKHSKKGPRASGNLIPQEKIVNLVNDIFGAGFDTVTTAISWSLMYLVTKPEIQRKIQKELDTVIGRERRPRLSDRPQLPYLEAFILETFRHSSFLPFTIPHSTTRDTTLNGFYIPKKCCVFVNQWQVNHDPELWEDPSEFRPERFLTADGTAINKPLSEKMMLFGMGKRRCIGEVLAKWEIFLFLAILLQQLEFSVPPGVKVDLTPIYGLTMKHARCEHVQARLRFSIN
3',5'-cyclic-AMP phosphodiesterase 4B (Homo sapiens), sequence (Q07343 whole entry, looked up): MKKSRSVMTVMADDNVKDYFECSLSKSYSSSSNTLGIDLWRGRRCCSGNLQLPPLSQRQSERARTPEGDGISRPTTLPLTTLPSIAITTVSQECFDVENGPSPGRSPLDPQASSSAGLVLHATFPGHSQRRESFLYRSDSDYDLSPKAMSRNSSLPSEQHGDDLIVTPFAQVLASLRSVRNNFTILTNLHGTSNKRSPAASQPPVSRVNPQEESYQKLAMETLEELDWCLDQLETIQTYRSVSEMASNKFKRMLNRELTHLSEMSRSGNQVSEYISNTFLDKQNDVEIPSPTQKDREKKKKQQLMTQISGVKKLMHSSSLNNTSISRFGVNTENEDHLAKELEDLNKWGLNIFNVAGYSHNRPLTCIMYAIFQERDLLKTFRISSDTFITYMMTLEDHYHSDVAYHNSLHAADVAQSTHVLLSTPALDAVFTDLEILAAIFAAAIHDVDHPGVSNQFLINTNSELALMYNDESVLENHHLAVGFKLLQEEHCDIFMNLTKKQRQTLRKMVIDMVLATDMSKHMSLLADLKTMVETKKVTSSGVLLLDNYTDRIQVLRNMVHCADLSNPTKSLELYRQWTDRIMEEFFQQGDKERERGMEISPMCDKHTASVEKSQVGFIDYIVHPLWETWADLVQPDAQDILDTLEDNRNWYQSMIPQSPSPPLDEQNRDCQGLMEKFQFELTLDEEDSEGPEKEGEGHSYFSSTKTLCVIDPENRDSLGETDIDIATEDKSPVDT
Ubiquitin carboxyl-terminal hydrolase 1 (Homo sapiens), sequence (O94782 whole entry, looked up): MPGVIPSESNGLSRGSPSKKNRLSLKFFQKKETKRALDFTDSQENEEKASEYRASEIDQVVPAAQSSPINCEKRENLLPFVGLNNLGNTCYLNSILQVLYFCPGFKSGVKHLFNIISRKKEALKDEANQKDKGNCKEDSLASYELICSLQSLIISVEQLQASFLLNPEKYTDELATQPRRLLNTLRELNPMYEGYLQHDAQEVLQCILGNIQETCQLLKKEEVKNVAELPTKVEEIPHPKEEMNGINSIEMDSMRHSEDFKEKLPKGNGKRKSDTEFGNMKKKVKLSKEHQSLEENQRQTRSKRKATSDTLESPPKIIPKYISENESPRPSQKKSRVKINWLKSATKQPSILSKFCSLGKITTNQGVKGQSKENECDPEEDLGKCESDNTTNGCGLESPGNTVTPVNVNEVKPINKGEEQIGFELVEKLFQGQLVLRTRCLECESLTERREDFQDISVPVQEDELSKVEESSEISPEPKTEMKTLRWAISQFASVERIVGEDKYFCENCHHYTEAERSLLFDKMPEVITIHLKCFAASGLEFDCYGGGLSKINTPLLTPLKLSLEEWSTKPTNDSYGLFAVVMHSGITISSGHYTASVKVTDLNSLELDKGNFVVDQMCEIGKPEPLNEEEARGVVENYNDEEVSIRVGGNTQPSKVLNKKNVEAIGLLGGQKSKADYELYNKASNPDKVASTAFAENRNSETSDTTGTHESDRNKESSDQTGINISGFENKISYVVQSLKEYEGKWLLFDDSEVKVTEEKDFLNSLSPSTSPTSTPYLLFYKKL

Structure (SMILES)	Potency [1] [µM]	activity change, negative = inhibition [2] [%]	Potency [3]	activity change, negative = inhibition [4] [%]	activity, negative = inhibition [5] [%]	Potency [6] [µM]	Potency [7] [µM]	Potency [8]	Potency [9]	Potency [10]	Potency [11]	Potency [12]	outcome [13]	Potency [14]	Potency [15]	activation [16] [%]
N#Cc1ccccc1-c1ccc2ncnc(NCCN3CCOCC3)c2c1	> 11.4	1.67	10 µM (active)	-6.3	0.199	> 46	> 46	inactive	inactive	inactive	inactive	inactive	inactive	–	–	–
Cc1cnc(CNc2ncnc3ccc(-c4ccc(C(=O)N(C)C)cc4)cc23)cn1	> 11.4	-13.6	15.8 µM (active)	9.3	-5.52	> 46	> 46	inactive	inactive	–	inactive	inactive	inactive	–	–	–
COCCn1c(=O)c(-c2cccc(F)c2)nc2cncnc21	> 11.4	-16	2 µM (active)	-5.24	-1.12	> 9.22	> 46	inactive	–	inactive	inactive	inactive	inactive	–	–	–
COc1ccccc1-c1cc(Nc2ccn[nH]2)ncn1	> 11.4	-9.99	0.631 µM (active)	2.51	6.94	> 46	> 46	inactive	–	inactive	inactive	inactive	inactive	3.98 µM (active)	6.31 µM (active)	–
CN(C)c1ccc(-c2cncnc2NCc2cccnc2)cc1	> 11.4	-12.4	1 µM (active)	8.27	-10	> 46	> 46	inactive	inactive	inactive	inactive	inactive	inactive	0.631 µM (active)	0.0316 µM (active)	1.46
Cc1ccccc1-c1cc(N(C)Cc2ccco2)ncn1	> 11.4	7.17	3.98 µM (active)	-15.6	8.71	> 46	> 46	inactive	inactive	–	inactive	inactive	inactive	–	6.31 µM (active)	–
COc1ccccc1-c1cncnc1NCc1cccs1	> 11.4	0.247	3.16 µM (active)	-3.21	-6.68	> 46	> 46	inactive	–	inactive	inactive	–	inactive	–	2 µM (active)	–
CN(C)C(=O)c1ccc(-c2cncnc2-n2ccnc2)cc1	> 11.4	-3.64	20 µM (active)	13	3.39	> 46	> 46	inactive	inactive	inactive	inactive	inactive	inactive	–	–	–
COc1ccc2[nH]cc(CCNc3ncncc3-c3cccnc3)c2c1	> 11.4	9.96	0.316 µM (active)	3.23	2.25	> 46	> 46	inactive	inactive	inactive	inactive	inactive	inactive	0.794 µM (active)	3.16 µM (active)	–
